“And” between values parts separate entries of the source, which are not always exact repeats. Equal entries are not always repeated. Inconclusive results are not listed. Some compounds were tested as several samples or in several runs, with calls that do not always agree. The source made the active and inactive calls. Unless noted, the call rests on the fitted dose curve; in most records, active means well fitted curve in the direction sought with a large enough effect in the repeat runs; inconclusive means weak or mixed curves; inactive means no such curve, though single readings can be large; an effect the other way counts as inactive or inconclusive.

Experiment [1] is described as follows: qHTS assay to identify small molecule antagonists of the thyroid receptor (TR) signaling pathway - cell viability counter screen (AID 743064). Further: nearly all actives have a fitted effect of over 50% in size. Further: potency means the concentration at half of the fitted maximal effect. The method, boiled down: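 GH3.TRE-Luc cells, 4 h pre-plating; cpd + T3 1 nM final; 37 °C 23.5 h; CellTiter-Fluor 30 min; fluorescence read.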
Background: qHTS replaces the single test concentration by a dilution series.

Experiment [2] concerns thyroid hormone receptor (rat, GH3 cells). Put plainly: qHTS assay to identify small molecule agonists of the thyroid receptor (TR) signaling pathway (AID 743066; calls by dose curve).
For experiment [3], the target named is Estrogen receptor (Homo sapiens) (UniProt P03372). Put plainly: qHTS assay to identify small molecule antagonists of the estrogen receptor alpha (ER-alpha) signaling pathway (AID 743069; active means well fitted curve in the direction sought with a large enough effect in the signal ratio in the repeat runs, not every such curve was filed as active; the % refers to the signal ratio). The method in brief:
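ER-alpha-UAS-bla GripTite HEK293 line; 2% charcoal-stripped FBS overnight; plated, 4 hr 37C/5% CO2; cpd in DMSO + 17beta-estradiol, 18 hr 37C; LiveBLAzer B/G FRET substrate 2 hr RT; fluorescence intensity.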

Experiment [4] can be described thus: qHTS assay to identify small molecule antagonists of the estrogen receptor alpha (ER-alpha) signaling pathway - cell viability counter screen (AID 743074; calls by dose curve;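 further: HEK293 cells carrying ER-alpha-UAS-bla reporter stimulated with 17beta-estradiol; nearly all actives have a fitted effect of over 45% in size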).
Experiment [5] addresses Estrogen receptor (Homo sapiens) (UniProt P03372). Put plainly: qHTS assay to identify small molecule agonists of the estrogen receptor alpha (ER-alpha) signaling pathway (AID 743075; calls by dose curve;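 further: HEK293 GripTite cells with ER-alpha and UAS-driven beta-lactamase reporter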).
Experiment [6] shares this target. Put plainly: qHTS assay to identify small molecule agonists of the estrogen receptor alpha (ER-alpha) signaling pathway using the BG1 cell line (AID 743079). Further: nearly all actives have a fitted effect of over 20% in size.
The target in experiment [7] is Aromatase (Homo sapiens) (UniProt P11511). Put plainly: qHTS assay to identify aromatase inhibitors (AID 743083). Further: nearly all actives have a fitted effect of over 55% in size. Further: potency means the concentration at half of the fitted maximal effect.
Experiment [8] in a line: qHTS assay to identify aromatase inhibitors - cell viability counter screen (AID 743084).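 Further: cells stimulated with testosterone during compound exposure; nearly all actives have a fitted effect of over 55% in size.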 Further: potency means the concentration at half of the fitted maximal effect.
The target of experiment [9] is Aryl hydrocarbon receptor (Homo sapiens) (UniProt P35869). In words: qHTS assay to identify small molecule that activate the aryl hydrocarbon receptor (AhR) signaling pathway (AID 743085).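 Further: HG2L7.5c1 human HepG2 liver cells with stably integrated DRE-driven firefly reporter; series mostly up to about 70 µM; nearly all actives have a fitted effect of over 15% in size.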 The method, boiled down:
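Luminescence read-out: ONE-Glo reagent, 30 min at room temperature, in HG2L7.5c1 HepG2 reporter cells treated 24 h at 37C. Viability was measured beforehand by CellTiter-Fluor fluorescence after 30 min at 37C.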

Experiment [10] can be described thus: qHTS assay to identify small molecule that activate the aryl hydrocarbon receptor (AhR) signaling pathway - cell viability counter screen (AID 743086).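 Further: HepG2 liver cells carrying the AhR DRE luciferase reporter; series mostly up to about 70 µM; nearly all actives have a fitted effect of over 45% in size.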 The method in brief:
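Cytotoxicity counter screen: CellTiter-Fluor signal (30 min, 37 C) in 4000 HepG2 cells/well carrying the DRE-luciferase reporter, following 24 h compound exposure at 37 C.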

The target of experiment [11] is Peroxisome proliferator-activated receptor gamma (Homo sapiens) (UniProt P37231). In words: qHTS assay to identify small molecule agonists of the peroxisome proliferator-activated receptor gamma (PPARg) signaling pathway (AID 743094; active means well fitted activation curve with a large enough effect in the signal ratio in the repeat runs, not every such curve was filed as active; the % refers to the signal ratio). The method in brief:
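Beta-lactamase FRET fluorescence was the read-out after a 1 h room-temperature substrate step, following 17 h compound treatment at 37C of HEK293H cells expressing a UAS-driven bla reporter responsive to PPARg.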

For experiment [12] the target is unchanged. Put plainly: qHTS assay to identify small molecule antagonists of the peroxisome proliferator-activated receptor gamma (PPARg) signaling pathway (AID 743191; calls by dose curve; further: series mostly up to about 63 µM; nearly all actives have a fitted effect of over 30% in size). The method, boiled down: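 Beta-lactamase reporter under UAS control in HEK293H PPARg-bla cells; compound treatment 17 h at 37C. Read-out: fluorescence intensity after 1 h room-temperature incubation with LiveBLAzer B/G FRET substrate.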

Experiment [13] in a line: qHTS assay to identify small molecule antagonists of the peroxisome proliferator-activated receptor gamma (PPARg) signaling pathway - cell viability counter screen (AID 743194). Further: nearly all actives have a fitted effect of over 55% in size. The method, boiled down:
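Viability was measured as CellTiter-Glo luminescence in GeneBLAzer PPARg UAS-bla HEK293H cells. These cells had been exposed 17 h at 37 C to compounds together with rosiglitazone at 50 nM final, with the beta-lactamase readout taken in the same wells.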

The nature of experiment [14]: qHTS assay for small molecule agonists of the antioxidant response element (ARE) signaling pathway - cell viability counter screen (AID 743203; calls by dose curve; further: nearly all actives have a fitted effect of over 55% in size). The method, boiled down:
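HepG2 cells carrying ARE-driven beta-lactamase; 2,000 cells/well; 5 hrs plating; compound pinned from DMSO; 16 hrs 37C/5% CO2; CellTiter-Glo added; 30 min RT; luminescence.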

Experiment [15] in a line: qHTS assay for small molecule activators of the heat shock response signaling pathway - cell viability counter screen (AID 743209). Further: nearly all actives have a fitted effect of over 50% in size. The method in brief: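 Luminescence from CellTiter-Glo, added after the beta-lactamase FRET read, gave the viability signal. Cells were HSE-bla HeLa treated with DMSO-dissolved compounds for 5 h at 37 C following overnight plating.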
Experiment [16] can be described thus: qHTS assay for small molecule activators of the heat shock response signaling pathway (AID 743210; active means well fitted activation curve with a large enough effect in the signal ratio in the repeat runs, with a control signal flat, not every such curve was filed as active; the % refers to the signal ratio;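 further: HeLa cells with beta-lactamase reporter driven by heat shock elements; series mostly up to about 63 µM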). The method, boiled down:
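HeLa HSE-bla cells, overnight plating; cpd in DMSO 5 h, 37 C; LiveBLAzer B/G FRET substrate 2.5 h RT; fluorescence intensity read.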

A short description of experiment [17]: qHTS assay to identify small molecule antagonists of the estrogen receptor alpha (ER-alpha) signaling pathway using the BG1 cell line (AID 743080; calls by dose curve;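 further: BG1 cells stimulated with 17beta-estradiol alongside compound; series mostly up to about 70 µM; nearly all actives have a fitted effect of over 25% in size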). The method in brief: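 After 5 days in phenol-red-free 10% charcoal-stripped FBS medium, BG1-Luc-4E2 cells were seeded, left 24 h at 37 C, co-treated with compounds and 17beta-estradiol for 21.5 h, then assayed for viability and luciferase.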

The nature of experiment [18]: qHTS assay to identify small molecule antagonists of the estrogen receptor alpha (ER-alpha) signaling pathway using the BG1 cell line - cell viability counter screen (AID 743081).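 Further: compound given together with 17beta-estradiol as the ER stimulus; series mostly up to about 70 µM; nearly all actives have a fitted effect of over 45% in size.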
Experiment [19] can be described thus: qHTS assay for small molecule agonists of the antioxidant response element (ARE) signaling pathway (AID 743202; active means well fitted activation curve with a large enough effect in the signal ratio in the repeat runs, not every such curve was filed as active; the % refers to the signal ratio). The method in brief: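 Quantitative high-throughput format in HepG2 cells bearing an integrated ARE-beta-lactamase reporter. Compound exposure lasted 16 h at 37 C, and fluorescence was read 2 h after adding LiveBLAzer B/G substrate at room temperature.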

Experiment [20] in a line: qHTS assay to identify small molecule antagonists of the thyroid receptor (TR) signaling pathway (AID 743065). The method, boiled down: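 Antagonism measured as loss of luciferase signal in GH3 cells stably carrying a TRE-luciferase reporter, co-treated with compound and T3 (1 nM final) for 23.5 h at 37 C. Viability was read in the same well by CellTiter-Fluor.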

Aromatase (Homo sapiens), sequence (P11511 whole entry, looked up): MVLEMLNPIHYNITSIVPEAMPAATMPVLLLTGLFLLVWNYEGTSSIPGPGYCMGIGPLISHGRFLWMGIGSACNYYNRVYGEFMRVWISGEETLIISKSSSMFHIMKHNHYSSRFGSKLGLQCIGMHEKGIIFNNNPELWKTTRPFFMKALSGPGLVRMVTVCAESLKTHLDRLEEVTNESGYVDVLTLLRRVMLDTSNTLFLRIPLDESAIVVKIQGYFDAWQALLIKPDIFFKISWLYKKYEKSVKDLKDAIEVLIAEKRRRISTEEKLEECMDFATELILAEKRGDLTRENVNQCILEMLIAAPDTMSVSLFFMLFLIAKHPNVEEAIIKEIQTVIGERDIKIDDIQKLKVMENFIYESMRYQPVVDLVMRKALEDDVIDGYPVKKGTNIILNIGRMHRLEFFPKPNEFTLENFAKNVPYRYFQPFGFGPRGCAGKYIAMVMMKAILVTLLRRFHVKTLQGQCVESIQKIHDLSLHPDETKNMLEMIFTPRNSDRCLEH
Peroxisome proliferator-activated receptor gamma (Homo sapiens), sequence (P37231 whole entry, looked up): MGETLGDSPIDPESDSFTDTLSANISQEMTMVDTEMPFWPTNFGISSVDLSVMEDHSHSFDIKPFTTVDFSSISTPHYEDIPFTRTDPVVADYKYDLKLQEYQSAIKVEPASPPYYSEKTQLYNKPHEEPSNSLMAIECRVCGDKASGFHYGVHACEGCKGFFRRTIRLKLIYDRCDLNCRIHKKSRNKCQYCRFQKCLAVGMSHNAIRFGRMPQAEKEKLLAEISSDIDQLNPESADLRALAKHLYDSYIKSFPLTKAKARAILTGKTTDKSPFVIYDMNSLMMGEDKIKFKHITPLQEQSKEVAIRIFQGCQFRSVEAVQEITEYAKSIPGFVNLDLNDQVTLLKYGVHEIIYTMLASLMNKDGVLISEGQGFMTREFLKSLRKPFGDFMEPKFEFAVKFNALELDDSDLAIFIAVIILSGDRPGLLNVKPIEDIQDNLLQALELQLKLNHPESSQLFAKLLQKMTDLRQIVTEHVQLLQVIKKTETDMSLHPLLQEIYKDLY
Estrogen receptor (Homo sapiens), sequence (P03372 whole entry, looked up): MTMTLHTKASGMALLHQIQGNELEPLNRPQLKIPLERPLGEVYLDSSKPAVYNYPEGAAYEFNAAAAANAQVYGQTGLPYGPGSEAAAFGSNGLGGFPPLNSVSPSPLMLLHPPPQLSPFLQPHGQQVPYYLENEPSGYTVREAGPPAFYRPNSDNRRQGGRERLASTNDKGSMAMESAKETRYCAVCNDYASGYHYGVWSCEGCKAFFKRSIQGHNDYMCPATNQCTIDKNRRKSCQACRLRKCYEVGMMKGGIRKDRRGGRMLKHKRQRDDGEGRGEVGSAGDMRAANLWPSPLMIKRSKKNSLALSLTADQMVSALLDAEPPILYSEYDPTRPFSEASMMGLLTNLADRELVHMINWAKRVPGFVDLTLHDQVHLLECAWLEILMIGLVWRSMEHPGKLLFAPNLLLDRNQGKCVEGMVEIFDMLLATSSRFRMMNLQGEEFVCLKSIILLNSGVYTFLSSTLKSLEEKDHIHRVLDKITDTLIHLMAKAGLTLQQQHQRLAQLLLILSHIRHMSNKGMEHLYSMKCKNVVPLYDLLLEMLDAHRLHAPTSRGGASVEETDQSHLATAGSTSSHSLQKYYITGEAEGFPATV
Aryl hydrocarbon receptor (Homo sapiens), sequence (P35869 whole entry, looked up): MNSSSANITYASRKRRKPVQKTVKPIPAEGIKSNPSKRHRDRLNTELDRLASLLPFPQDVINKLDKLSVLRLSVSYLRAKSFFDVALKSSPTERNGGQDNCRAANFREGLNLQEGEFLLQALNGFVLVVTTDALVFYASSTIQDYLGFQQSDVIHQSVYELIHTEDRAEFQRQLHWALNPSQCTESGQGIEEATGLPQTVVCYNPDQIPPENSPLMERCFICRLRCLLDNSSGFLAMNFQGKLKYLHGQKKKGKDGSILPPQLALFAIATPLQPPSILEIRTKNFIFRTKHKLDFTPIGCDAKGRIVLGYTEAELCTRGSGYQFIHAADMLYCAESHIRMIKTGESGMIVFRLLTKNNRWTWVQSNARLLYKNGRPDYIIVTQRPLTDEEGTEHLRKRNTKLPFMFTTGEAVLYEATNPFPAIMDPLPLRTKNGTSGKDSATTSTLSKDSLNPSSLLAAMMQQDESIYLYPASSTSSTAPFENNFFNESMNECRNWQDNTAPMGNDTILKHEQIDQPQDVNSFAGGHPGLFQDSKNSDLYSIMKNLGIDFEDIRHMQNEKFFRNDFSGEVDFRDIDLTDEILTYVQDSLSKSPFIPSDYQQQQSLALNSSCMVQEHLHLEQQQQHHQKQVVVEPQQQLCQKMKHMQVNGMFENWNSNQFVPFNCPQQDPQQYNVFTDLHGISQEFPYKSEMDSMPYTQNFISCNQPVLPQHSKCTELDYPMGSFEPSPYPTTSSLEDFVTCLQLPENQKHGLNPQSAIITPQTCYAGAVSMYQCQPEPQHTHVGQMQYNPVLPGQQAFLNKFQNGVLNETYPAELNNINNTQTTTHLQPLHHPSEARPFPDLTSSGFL

On to `Nc1nc2c(ncn2COC(CO)CO)c(=O)[nH]1`, for which the Potency result in [1], in experiment [5], in experiment [6], in experiment [7], in [8] and in experiment [9] was “inactive” in each case. The Potency entry in [10], in [12] and in experiment [14] was “inactive” in each case. In addition, the outcome in [2], in experiment [3], in [4], in experiment [11], in experiment [13] and in experiment [15] was inactive. In experiment [16], the compound was called inactive.
Regarding `CCN1CCC[C@H]1CNC(=O)c1c(O)c(Cl)cc(Cl)c1OC`, the Potency entry in experiment [1], in [5], in experiment [6], in [18], in [7] and in experiment [8] was “inactive” in each case. Further, the Potency result in [9], in [10] and in experiment [14] was “inactive” throughout. Also, the compound was called inactive in [2], in experiment [3], in [4], in experiment [17], in [13] and in experiment [15]. In addition, in [16], the compound was classed as inactive.
On to `CCO/C([O-])=N/c1c[n+](N2CCOCC2)no1`, for which the Potency entry in [1], in experiment [5], in experiment [6], in [18], in [7] and in [8] was “inactive” throughout. Moreover, the Potency result in experiment [9], in experiment [10] and in experiment [14] was “inactive” throughout. In addition, the outcome in experiment [2], in experiment [3], in [4], in experiment [17], in experiment [13] and in [15] was inactive. For the same compound, the result in [16] was inactive.
As for `O=C(O)COc1nn(Cc2ccccc2)c2ccccc12`, the Potency entry in [1], in experiment [5], in experiment [6], in experiment [18], in [7] and in experiment [8] was “inactive” in each case. In addition, the Potency result in [9], in [10], in [12], in experiment [19] and in experiment [14] was “inactive” throughout. In addition, the compound was called inactive in experiment [2], in [3], in experiment [4], in experiment [17], in experiment [15] and in experiment [16].
In the case of `CC(C)NC(=O)NC(C)C`, the Potency entry in experiment [1], in experiment [5], in experiment [6], in experiment [18], in [7] and in experiment [8] was “inactive” each time. For the same compound, the Potency result in experiment [9], in [10], in experiment [12] and in experiment [14] was “inactive” each time. Further, the result in experiment [2], in [3], in experiment [4], in [17], in experiment [13] and in experiment [15] was inactive. The compound was called inactive in experiment [16].
For `NCCc1cnc[nH]1`, the Potency entry in experiment [1], in experiment [20], in experiment [18], in [7], in experiment [8] and in experiment [10] was “inactive” each time. Moreover, in [14], the Potency entry was “inactive”. Besides, the result in [2], in experiment [4], in experiment [13] and in experiment [16] was inactive.
`COC(=O)C1=C(C)NC(C)=C(C(=O)OC)C1c1ccccc1[N+](=O)[O-]`: the Potency in experiment [1] is 48.6 µM (active); in experiment [7], 68.7 µM (active); in [8] it was “inactive and 54.5 µM (active)”. In addition, the call in [2], in experiment [3], in experiment [4], in experiment [17], in experiment [11] and in experiment [15] was inactive. The compound was classed as inactive in experiment [16]. Moreover, the Potency result in [5], in experiment [6], in [18], in experiment [10], in [12] and in experiment [14] was “inactive” each time.
In the case of `FC1(F)C(F)(F)C(F)(F)C2(F)C(F)(F)C(F)(F)C(F)(F)C(F)(F)C2(F)C1(F)F` (stereo unspecified), the Potency result in experiment [1], in experiment [5], in experiment [6], in experiment [18], in experiment [7] and in experiment [8] was “inactive” in each case. Besides, the Potency entry in experiment [9], in experiment [10] and in [12] was “inactive” in each case. Moreover, the result in [2], in [3], in experiment [4], in experiment [17], in experiment [11] and in experiment [13] was inactive. Besides, the outcome in experiment [15] and in experiment [16] was inactive.

The values above are taken from PubChem BioAssay (Tox21).
